Measured values reported in PMC7862700, “An all-to-all approach to the identification of sequence-specific readers for epigenetic DNA modifications on cytosine”.

What was measured:
Test in all cases: DAPPL (digital affinity profiling via proximity ligation, sequencing); 10 mM Tris-HCl pH 7.5, 50 mM NaCl, 1 mM DTT, 4% glycerol, room temperature, 30 min; GST-TFs on glutathione beads, 16-mer random dsDNA library, 0.1% formaldehyde crosslink after washing; high values mean tight binding
FLI1 = target: T1, FLI1 (Homo sapiens, UniProt Q01543 1-452); settings: protein: recombinant; tags: N-terminal GST; dsDNA, one strand shown
T1 sequence: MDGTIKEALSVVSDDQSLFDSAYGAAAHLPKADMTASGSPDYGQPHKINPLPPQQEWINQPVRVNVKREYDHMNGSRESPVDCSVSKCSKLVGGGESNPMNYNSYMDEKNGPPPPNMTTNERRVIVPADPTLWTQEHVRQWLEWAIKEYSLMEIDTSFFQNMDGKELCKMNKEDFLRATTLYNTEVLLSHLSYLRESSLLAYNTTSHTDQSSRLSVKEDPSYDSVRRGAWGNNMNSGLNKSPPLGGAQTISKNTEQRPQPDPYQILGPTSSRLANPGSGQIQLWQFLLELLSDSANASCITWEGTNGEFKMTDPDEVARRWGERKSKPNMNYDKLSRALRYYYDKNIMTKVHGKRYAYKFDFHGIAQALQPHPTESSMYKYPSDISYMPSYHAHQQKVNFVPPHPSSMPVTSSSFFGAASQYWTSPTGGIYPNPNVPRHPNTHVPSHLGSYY
How it was run: (§1)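 A tag-only sample was pooled with DNA-barcoded human transcription factors that had been expressed in yeast as GST fusions and captured on glutathione beads. The pools were incubated for 30 min at room temperature with 200 nmole of a random double-stranded 16-mer DNA library in Tris/NaCl/DTT/glycerol buffer, then washed, crosslinked with 0.1% formaldehyde, proximity-ligated (BsaI/T4 ligase, 1 h, 37 °C), PCR-amplified and sequenced on an Illumina NextSeq500. Binding signal is each hexamer's read frequency for a factor divided by its frequency for the tag-only sample.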

ELK1 = target: T2, ELK1 (Homo sapiens, UniProt P19419 1-428); settings: protein: recombinant; tags: N-terminal GST; dsDNA, one strand shown
T2 sequence: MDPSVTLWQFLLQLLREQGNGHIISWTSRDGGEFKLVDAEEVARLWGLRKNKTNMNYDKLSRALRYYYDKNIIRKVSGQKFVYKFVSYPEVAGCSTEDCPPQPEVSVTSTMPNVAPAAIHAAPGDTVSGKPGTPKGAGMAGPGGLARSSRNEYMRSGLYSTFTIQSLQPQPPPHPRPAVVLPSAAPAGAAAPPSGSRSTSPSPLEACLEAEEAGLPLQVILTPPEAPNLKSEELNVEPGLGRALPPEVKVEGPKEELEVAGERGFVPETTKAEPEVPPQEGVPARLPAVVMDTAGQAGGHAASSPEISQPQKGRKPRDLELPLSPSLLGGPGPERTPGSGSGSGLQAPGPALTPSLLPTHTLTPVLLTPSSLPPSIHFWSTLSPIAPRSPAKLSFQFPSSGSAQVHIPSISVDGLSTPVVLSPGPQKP
How it was run: as §1

GABPA = target: T3, GABPA (Homo sapiens, UniProt Q06546 1-454); settings: protein: recombinant; tags: N-terminal GST; dsDNA, one strand shown
T3 sequence: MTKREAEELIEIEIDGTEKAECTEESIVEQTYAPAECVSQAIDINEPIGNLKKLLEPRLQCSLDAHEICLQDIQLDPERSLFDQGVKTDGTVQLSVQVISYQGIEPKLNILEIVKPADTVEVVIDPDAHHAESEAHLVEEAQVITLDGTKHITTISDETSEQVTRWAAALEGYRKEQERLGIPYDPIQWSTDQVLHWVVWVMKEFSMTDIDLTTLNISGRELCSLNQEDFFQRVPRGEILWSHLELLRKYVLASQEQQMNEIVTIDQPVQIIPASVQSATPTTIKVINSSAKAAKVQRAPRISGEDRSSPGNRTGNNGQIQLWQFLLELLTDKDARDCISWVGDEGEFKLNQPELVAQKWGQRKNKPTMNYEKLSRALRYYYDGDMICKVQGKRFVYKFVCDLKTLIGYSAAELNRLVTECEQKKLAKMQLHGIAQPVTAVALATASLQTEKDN
How it was run: as §1

ERG = target: T4, ERG (Homo sapiens, UniProt P11308 1-479); settings: protein: recombinant; tags: N-terminal GST; dsDNA, one strand shown
T4 sequence: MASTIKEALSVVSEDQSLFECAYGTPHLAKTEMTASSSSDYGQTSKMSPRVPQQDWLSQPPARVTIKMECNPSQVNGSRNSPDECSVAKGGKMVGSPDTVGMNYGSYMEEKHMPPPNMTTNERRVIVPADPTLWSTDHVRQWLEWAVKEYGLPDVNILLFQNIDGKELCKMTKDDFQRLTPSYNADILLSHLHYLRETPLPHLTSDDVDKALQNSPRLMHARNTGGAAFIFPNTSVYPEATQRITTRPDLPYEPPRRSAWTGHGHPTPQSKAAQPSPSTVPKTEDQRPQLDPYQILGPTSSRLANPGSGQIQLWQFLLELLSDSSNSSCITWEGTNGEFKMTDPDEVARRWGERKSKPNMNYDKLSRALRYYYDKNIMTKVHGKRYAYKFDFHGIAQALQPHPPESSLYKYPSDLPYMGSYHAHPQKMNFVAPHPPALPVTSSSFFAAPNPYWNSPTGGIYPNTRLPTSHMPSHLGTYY
How it was run: as §1

ELF1 = ELF1 (Homo sapiens, UniProt P32519 1-619); settings: protein: recombinant; tags: N-terminal GST; dsDNA, one strand shown
How it was run: as §1

EHF = target: T5, EHF (Homo sapiens, UniProt Q9NZC4 1-300); settings: protein: recombinant; tags: N-terminal GST; dsDNA, one strand shown
T5 sequence: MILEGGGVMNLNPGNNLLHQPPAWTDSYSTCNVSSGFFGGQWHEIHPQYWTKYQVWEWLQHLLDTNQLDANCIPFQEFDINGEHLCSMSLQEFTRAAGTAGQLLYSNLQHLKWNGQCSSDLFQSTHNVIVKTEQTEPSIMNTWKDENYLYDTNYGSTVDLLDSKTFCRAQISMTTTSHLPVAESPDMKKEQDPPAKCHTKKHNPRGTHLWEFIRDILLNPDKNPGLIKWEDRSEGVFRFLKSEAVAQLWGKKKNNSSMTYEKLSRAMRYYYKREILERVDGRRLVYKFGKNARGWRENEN
How it was run: as §1

SPI1 = SPI1 (Homo sapiens, UniProt P17947 1-270); settings: protein: recombinant; tags: N-terminal GST; dsDNA, one strand shown
How it was run: as §1

SPIB = SPIB (Homo sapiens, UniProt Q01892 1-262); settings: protein: recombinant; tags: N-terminal GST; dsDNA, one strand shown
How it was run: as §1

ELK3 = target: T6, ELK3 (Homo sapiens, UniProt P41970 1-407); settings: protein: recombinant; tags: N-terminal GST; dsDNA, one strand shown
T6 sequence: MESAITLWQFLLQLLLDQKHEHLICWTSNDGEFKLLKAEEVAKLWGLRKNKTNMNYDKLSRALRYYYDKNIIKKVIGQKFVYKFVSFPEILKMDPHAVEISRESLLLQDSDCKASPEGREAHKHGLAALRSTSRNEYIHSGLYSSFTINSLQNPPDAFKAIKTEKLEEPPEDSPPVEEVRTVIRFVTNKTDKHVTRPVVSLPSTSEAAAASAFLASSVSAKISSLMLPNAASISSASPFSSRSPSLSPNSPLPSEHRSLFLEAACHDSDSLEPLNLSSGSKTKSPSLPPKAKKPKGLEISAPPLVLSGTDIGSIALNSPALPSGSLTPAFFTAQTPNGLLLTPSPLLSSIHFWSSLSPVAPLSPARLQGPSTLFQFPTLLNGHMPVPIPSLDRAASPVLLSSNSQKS
How it was run: as §1

FEV = target: T7, FEV (Homo sapiens, UniProt Q99581 1-238); settings: protein: recombinant; tags: N-terminal GST; dsDNA, one strand shown
T7 sequence: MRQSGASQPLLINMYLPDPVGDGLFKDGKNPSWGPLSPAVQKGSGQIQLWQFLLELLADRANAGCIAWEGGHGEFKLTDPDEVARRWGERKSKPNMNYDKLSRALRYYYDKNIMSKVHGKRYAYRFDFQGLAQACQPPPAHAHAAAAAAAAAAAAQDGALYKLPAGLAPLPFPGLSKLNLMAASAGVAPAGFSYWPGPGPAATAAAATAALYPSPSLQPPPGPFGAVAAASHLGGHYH
How it was run: as §1

ETV5 = ETV5 (Homo sapiens, UniProt P41161 1-510); settings: protein: recombinant; tags: N-terminal GST; dsDNA, one strand shown
How it was run: as §1

HSF1 = HSF1 (Homo sapiens, UniProt Q00613 1-529); settings: protein: recombinant; tags: N-terminal GST; chain copies: 3; dsDNA, one strand shown
How it was run: as §1

ELF4 = ELF4 (Homo sapiens, UniProt Q99607 1-663); settings: protein: recombinant; tags: N-terminal GST; dsDNA, one strand shown
How it was run: as §1

ELK4 = target: T8, ELK4 (Homo sapiens, UniProt P28324-2 1-405); settings: protein: recombinant; tags: N-terminal GST; dsDNA, one strand shown
T8 sequence: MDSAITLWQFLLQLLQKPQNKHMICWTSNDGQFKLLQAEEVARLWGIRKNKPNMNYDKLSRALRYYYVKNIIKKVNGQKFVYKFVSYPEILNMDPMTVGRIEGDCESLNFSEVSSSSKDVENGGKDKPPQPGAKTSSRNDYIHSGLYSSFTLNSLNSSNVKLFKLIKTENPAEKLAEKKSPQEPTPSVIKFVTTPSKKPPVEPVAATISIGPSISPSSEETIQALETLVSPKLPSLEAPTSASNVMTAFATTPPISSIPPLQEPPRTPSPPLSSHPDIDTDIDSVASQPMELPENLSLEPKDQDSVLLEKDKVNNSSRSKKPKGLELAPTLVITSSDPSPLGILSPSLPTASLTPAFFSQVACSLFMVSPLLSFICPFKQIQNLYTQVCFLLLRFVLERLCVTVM
How it was run: as §1

ETV2 = target: T9, ETV2 (Homo sapiens, UniProt O00321 1-342); settings: protein: recombinant; tags: N-terminal GST; dsDNA, one strand shown
T9 sequence: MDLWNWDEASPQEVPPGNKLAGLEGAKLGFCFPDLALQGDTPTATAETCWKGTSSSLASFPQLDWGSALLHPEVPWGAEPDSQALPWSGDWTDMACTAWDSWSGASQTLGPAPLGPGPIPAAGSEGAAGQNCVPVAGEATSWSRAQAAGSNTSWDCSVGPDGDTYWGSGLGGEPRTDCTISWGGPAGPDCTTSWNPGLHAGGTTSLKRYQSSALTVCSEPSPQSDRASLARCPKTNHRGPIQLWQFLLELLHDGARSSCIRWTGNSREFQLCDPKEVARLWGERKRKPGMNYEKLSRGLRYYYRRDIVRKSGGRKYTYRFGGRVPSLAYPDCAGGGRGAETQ
How it was run: as §1

ELF3 = target: T10, ELF3 (Homo sapiens, UniProt P78545 1-371); settings: protein: recombinant; tags: N-terminal GST; dsDNA, one strand shown
T10 sequence: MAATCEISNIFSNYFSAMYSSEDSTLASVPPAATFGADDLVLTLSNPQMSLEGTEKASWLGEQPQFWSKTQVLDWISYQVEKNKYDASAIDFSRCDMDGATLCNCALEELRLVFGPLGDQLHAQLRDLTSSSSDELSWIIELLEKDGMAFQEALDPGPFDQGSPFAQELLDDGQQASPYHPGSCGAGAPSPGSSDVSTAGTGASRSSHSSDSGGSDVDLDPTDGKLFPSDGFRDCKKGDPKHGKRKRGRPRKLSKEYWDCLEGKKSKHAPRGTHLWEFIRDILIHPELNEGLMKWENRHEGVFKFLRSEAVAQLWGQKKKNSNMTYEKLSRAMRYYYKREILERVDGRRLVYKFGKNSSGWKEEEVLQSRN
How it was run: as §1

CRX = CRX (Homo sapiens, UniProt O43186 1-299); settings: protein: recombinant; tags: N-terminal GST; dsDNA, one strand shown
How it was run: as §1

ETV1 = ETV1 (Homo sapiens, UniProt P50549 1-477); settings: protein: recombinant; tags: N-terminal GST; dsDNA, one strand shown
How it was run: as §1

ELF1, sequence (P32519 whole entry): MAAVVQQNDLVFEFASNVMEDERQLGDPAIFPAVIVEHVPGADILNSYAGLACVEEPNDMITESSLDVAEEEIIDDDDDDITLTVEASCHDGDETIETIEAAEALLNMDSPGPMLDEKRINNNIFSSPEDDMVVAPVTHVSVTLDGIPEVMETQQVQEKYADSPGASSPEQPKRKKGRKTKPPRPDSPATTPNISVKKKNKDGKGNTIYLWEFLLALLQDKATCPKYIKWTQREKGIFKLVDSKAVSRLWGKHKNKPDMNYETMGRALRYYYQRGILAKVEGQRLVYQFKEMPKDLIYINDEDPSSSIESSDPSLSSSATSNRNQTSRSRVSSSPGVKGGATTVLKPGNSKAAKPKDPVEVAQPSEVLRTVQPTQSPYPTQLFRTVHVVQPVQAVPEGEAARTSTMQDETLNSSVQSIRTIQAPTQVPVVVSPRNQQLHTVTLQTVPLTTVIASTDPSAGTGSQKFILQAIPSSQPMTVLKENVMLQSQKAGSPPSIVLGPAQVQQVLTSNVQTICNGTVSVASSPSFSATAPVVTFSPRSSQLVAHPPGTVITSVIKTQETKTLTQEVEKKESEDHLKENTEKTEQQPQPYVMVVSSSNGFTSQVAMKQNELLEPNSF
CRX, sequence (O43186 whole entry): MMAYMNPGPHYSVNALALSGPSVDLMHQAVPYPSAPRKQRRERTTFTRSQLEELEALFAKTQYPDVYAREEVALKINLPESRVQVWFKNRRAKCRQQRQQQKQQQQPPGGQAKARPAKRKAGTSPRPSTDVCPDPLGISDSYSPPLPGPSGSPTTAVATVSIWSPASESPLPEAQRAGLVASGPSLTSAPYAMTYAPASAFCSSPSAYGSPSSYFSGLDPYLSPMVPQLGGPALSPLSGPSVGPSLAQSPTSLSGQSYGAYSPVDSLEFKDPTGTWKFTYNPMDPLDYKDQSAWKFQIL
ETV5, sequence (P41161 whole entry): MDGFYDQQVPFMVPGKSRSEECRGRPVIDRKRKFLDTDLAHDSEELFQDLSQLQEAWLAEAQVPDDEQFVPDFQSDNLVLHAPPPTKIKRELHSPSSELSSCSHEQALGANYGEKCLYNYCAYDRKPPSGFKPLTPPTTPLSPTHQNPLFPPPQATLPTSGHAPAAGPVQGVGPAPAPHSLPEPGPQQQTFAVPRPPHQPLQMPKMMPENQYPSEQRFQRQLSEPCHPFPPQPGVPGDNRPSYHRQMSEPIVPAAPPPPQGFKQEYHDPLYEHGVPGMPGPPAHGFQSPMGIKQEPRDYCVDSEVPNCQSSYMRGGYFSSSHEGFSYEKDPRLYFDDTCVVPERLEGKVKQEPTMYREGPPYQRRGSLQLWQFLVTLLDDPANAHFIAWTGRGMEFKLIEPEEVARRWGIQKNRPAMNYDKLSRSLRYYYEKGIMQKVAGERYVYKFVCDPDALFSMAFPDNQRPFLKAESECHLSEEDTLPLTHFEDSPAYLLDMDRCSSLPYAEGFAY
ETV1, sequence (P50549 whole entry): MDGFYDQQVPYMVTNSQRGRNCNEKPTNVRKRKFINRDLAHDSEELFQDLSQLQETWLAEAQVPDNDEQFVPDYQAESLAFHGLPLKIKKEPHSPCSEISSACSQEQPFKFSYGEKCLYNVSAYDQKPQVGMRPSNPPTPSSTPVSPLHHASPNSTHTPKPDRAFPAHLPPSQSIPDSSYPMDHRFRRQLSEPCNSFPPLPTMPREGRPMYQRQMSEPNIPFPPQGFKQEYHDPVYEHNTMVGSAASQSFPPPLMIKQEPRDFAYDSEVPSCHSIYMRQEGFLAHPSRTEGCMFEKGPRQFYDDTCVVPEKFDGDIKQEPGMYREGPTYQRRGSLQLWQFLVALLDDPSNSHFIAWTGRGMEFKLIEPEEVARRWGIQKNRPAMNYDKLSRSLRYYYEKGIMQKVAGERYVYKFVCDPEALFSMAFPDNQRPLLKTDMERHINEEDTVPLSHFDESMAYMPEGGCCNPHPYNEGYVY
ELF4, sequence (Q99607 whole entry): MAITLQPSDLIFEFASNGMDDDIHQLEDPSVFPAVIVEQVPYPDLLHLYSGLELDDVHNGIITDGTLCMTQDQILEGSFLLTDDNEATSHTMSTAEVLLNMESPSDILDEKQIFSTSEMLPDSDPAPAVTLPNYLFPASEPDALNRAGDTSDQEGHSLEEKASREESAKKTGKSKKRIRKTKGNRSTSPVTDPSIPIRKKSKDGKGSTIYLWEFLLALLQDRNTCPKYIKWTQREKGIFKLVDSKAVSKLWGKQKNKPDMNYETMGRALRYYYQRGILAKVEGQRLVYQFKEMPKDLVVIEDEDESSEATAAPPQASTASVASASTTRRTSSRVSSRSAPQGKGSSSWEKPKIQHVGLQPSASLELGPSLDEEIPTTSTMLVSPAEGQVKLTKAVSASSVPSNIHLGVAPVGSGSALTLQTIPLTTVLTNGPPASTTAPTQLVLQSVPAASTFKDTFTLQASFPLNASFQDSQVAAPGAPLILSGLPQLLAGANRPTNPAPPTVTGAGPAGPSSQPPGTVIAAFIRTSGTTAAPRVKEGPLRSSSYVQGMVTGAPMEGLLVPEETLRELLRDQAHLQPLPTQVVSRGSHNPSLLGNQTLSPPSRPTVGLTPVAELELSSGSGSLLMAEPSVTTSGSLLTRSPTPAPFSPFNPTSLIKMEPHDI
SPIB, sequence (Q01892 whole entry): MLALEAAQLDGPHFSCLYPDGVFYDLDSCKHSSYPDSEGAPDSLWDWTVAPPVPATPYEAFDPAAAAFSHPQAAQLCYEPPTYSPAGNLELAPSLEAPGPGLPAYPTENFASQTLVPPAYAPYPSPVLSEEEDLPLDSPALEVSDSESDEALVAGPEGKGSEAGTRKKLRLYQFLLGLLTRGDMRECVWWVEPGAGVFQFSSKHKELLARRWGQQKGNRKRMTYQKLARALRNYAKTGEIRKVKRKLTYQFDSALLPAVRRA
HSF1, sequence (Q00613 whole entry): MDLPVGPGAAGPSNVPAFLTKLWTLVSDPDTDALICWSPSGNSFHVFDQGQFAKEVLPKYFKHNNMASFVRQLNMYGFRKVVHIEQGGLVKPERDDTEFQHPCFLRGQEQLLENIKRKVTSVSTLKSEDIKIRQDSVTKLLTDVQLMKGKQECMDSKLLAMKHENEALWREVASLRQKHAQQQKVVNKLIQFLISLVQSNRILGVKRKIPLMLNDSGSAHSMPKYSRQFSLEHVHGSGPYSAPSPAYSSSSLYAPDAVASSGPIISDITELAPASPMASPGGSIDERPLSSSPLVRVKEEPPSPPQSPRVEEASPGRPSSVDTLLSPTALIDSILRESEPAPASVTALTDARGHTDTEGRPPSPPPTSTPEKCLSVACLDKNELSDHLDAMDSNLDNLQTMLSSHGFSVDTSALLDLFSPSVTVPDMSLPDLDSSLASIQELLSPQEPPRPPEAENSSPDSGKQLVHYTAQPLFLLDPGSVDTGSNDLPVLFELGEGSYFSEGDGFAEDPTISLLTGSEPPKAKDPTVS

Question: Which binding signal (FLI1) does the source give for TCAAAG here?
Answer: The binding signal was 1.08 fold enrichment (6-mer frequency, TF over GST control).

Question: What about the binding signal (ELK1) of the same sequence?
Answer: The binding signal was 1.01 fold enrichment (6-mer frequency, TF over GST control).

Question: What about the binding signal (GABPA) of the same sequence?
Answer: The binding signal was 1.13 fold enrichment (6-mer frequency, TF over GST control).

Question: And the binding signal (ERG)?
Answer: Its binding signal is 1.09 fold enrichment (6-mer frequency, TF over GST control).

Question: What about the binding signal (ELF1) of the same sequence?
Answer: Its binding signal is 1.19 fold enrichment (6-mer frequency, TF over GST control).

Question: What about the binding signal (EHF) of the same sequence?
Answer: The binding signal was 1.02 fold enrichment (6-mer frequency, TF over GST control).

Question: And the binding signal (SPI1)?
Answer: Its binding signal is 1.1 fold enrichment (6-mer frequency, TF over GST control).

Question: What about the binding signal (SPIB) of the same sequence?
Answer: Its binding signal is 1.11 fold enrichment (6-mer frequency, TF over GST control).

Question: What about the binding signal (ELK3) of the same sequence?
Answer: Its binding signal is 1.15 fold enrichment (6-mer frequency, TF over GST control).

Question: And the binding signal (FEV)?
Answer: Its binding signal is 1.1 fold enrichment (6-mer frequency, TF over GST control).

Question: What about the binding signal (ETV5) of the same sequence?
Answer: Its binding signal is 1.08 fold enrichment (6-mer frequency, TF over GST control).

Question: What about the binding signal (HSF1) of the same sequence?
Answer: Its binding signal is 1.17 fold enrichment (6-mer frequency, TF over GST control).

Question: What about the binding signal (ELF4) of the same sequence?
Answer: Its binding signal is 1.14 fold enrichment (6-mer frequency, TF over GST control).

Question: What about the binding signal (ELK4) of the same sequence?
Answer: Its binding signal is 1.21 fold enrichment (6-mer frequency, TF over GST control).

Question: And the binding signal (ETV2)?
Answer: Its binding signal is 1.03 fold enrichment (6-mer frequency, TF over GST control).

Question: What about the binding signal (ELF3) of the same sequence?
Answer: The binding signal was 1.16 fold enrichment (6-mer frequency, TF over GST control).

Question: And the binding signal (CRX)?
Answer: Its binding signal is 1.32 fold enrichment (6-mer frequency, TF over GST control).

Question: What about the binding signal (ETV1) of the same sequence?
Answer: Its binding signal is 1.13 fold enrichment (6-mer frequency, TF over GST control).
